# Most compounds without a hit are left out; they make up all but 4% or so of the library.
# TRHR agonist: activates the human TRH receptor; P34981; TRHR cells, calcium flux fluo-8, FDSS agonist mode; activation, % at 2 µM; 360,000 tested, 0.18% active; AID 493084; also: 0% is about no effect
#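 In this calcium-flux screen, cells bearing human TRHR are dye-loaded with fluo-8, baselined for 10 cycles, then exposed to library compounds; positive kinetic calcium responses during the agonist phase mark hits, with TRH as control.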
# D1 PAM: enhances dopamine response at the human D1 receptor; P21728; HEK293 TREx D1 cells, calcium flux, dopamine EC20 potentiation; potentiation, % at 10 µM; 360,000 tested, 0.036% active; AID 504651; in the data active = potentiation above about 30%; also: 0% is about no effect
# Target sequence (P21728 whole entry, looked up): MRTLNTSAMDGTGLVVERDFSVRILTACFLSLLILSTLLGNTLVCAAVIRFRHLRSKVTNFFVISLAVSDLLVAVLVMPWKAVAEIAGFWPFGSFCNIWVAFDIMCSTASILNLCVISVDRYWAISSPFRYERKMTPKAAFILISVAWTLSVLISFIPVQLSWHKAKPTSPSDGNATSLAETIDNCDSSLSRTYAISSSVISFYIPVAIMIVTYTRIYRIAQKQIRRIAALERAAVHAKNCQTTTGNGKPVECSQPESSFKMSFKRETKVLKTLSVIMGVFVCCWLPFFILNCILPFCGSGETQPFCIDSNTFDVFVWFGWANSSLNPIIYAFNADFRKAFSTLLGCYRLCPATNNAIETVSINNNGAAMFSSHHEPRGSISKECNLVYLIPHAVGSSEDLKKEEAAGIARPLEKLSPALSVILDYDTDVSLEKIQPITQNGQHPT
# TRHR enhancer: TRH receptor (human) allosteric enhancement | P34981 | TRHR cells, fluo-8 calcium fluorescence, EC20 TRH enhancement | enhancement, % at 2 µM | 360,000 tested, 0.66% active | AID 493056; in the data active = enhancement above about 30%; also: 0% is about no effect
#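 TRHR-expressing cells loaded with fluo-8 calcium dye were read kinetically (ex 480/em 530) during compound addition, then stimulated with an EC20 of TRH (10 nM final). Enhancement of the Gq-mediated intracellular calcium response was scored.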
# D1 agonist: activates the human D1 dopamine receptor. activation, % at 2 µM. HEK293 T-REx D1 cells, calcium flux, agonist mode. 360,000 tested, 1% active; also: 0% is about no effect
#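 Agonism was scored from calcium flux recorded over 180 s (1 read/s) after pintool compound addition, following a 10-cycle baseline. Cells were inducible force-coupled HEK293 TREx D1, plated overnight at 30 C and loaded with no-wash calcium dye.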
# D1 antag: human D1 dopamine receptor antagonism; HEK293 TREx D1 cells, calcium flux, dopamine EC80; active compounds read low; activity change, negative = inhibition, % at 10 µM; AID 504652; 360,000 tested, 3.2% active; P21728; in the data active = activity change below about -30%; also: % is scaled to controls: 0 for no effect and ±100 for the full control effect
#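 Antagonism measured as reduced calcium response to an EC80 dopamine addition following 180 s compound pre-read; cells were inducible HEK293 Trex D1 plated overnight at 30 C, read kinetically at 1 cycle/sec.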
# Glioma ERSR ind: ER stress response induction in glioma; U87-MG GRP78 promoter luciferase reporter, 16 h; Potency, µM, for inactives: at the highest dose activation, hits mostly activators; AID 602332; 420,000 tested, 0.02% active; active = well fitted activation curve with a large enough effect; also: potency is read from the fitted curve at half-maximal effect; series mostly up to about 76 µM; % of control where 0% means no effect; nearly all actives have a fitted effect of over 35% in size
#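 ERSR induction read as luciferase luminescence (Bright-Glo, 10 min at room temperature) in stably transfected human U87-MG glioma cells exposed to compounds for 16 h, using GRP78 as sensor.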
# The depositor's hits bear a star; nt = no result given. Rule as the data show it, unless noted: active = activation above about 30%; inactive = the rest.
SMILES,TRHR agonist,D1 PAM,TRHR enhancer,D1 agonist,D1 antag,Glioma ERSR ind
CCOc1ccccc1CNCc1ccc(C(=O)O)cc1,0,4,1,-2,nt,-1%
CC(=O)Nc1ccc(Sc2ccccc2C(=O)Nc2ccc(F)cc2)cn1,4,2,1,46*,-8,-2%
COc1ccc(-n2cc(-c3ccccc3)c3c(N4CCN(CCO)CC4)ncnc32)cc1,4,-13,-2,17,-36*,1%
O=C(Cn1nc(C(F)F)cc1C(F)F)N/N=C/c1ccc2c(c1)OCO2,nt,nt,nt,nt,nt,3%
COc1ccccc1CN(Cc1ccco1)S(=O)(=O)c1ccc(-n2cnnn2)c(OC)c1,1,-10,1,9,-33*,-4%
CCOc1cc(/C=C(\C#N)C(N)=O)cc(CSc2ccccc2)c1O,nt,nt,nt,nt,nt,-4%
O=C(COC(=O)c1cccc(S(=O)(=O)N2CCCC2)c1)Nc1ccccc1C(F)(F)F,0,-3,-9,8,-33*,-1%
O=C(O)[C@H]1O[C@@H](Oc2ccc3ccc(=O)oc3c2)[C@H](O)[C@@H](O)[C@@H]1O,nt,nt,nt,nt,nt,-5%
CC[C@@H](c1ccccc1)n1c(=O)n2n(c1=O)[C@H]1[C@H](O)[C@H]3O[C@@H]3/C(=N/OC[C@@H](O)COCc3ccco3)[C@@H]1CC2,nt,nt,nt,nt,nt,-4%
Cc1noc(C)c1S(=O)(=O)N1CCN(c2ccc(Cl)cc2)CC1,0,1,-5,0,1,-7%
Oc1ccccc1-c1nc(NCc2ccco2)c2ccccc2n1,1,-2,-3,2,-3,6%
COc1ccc(NC(=O)CCNC(=O)Cn2ccc3ccccc3c2=O)cc1Cl,0,10,19,1,10,0%
O=C(COC(=O)CCC(=O)c1ccc(F)cc1)Nc1cccc(S(=O)(=O)N2CCOCC2)c1,0,0,33*,7,-1,-2%
O=C(O)c1ccc(CSc2nnnn2-c2ccc(F)cc2)cc1,0,-9,1,0,-31*,1%
Cc1ccc(S(=O)(=O)c2nnn3c2nc(NC(C)C)c2cc(Cl)ccc23)cc1C,0,-4,-4,0,-52*,4%
Nc1c2c(nc3ccccc13)CCC2,1,-9,2,-1,-43*,-1%
Cc1nc(-c2ccc(S(=O)(=O)Nc3ccccc3C)cc2)co1,0,-7,3,14,-23,-3%
Cc1ccccc1OCCC(=O)OCC(=O)Nc1ccc(C)c(S(=O)(=O)N2CCCCC2)c1,nt,nt,nt,nt,nt,-1%
O=C(COC(=O)c1ccc(O)cc1O)Nc1cccc2ccccc12,0,3,35*,6,8,2%
CCOC(=O)c1scc(-c2ccc(C)cc2)c1S(=O)(=O)Nc1ccc(F)c(F)c1,-1,-7,20,9,-7,-2%
CC(=O)N1CCCc2cc(S(=O)(=O)NCc3ccccc3Cl)ccc21,0,-4,-2,10,-6,-3%
COc1ccc(C(CNC(=O)c2ccc(OCc3c(C)noc3C)cc2)N2CCCC2)cc1 (configuration not stated),2,-3,1,14,-4,-2%
Cc1ccccc1C(=O)N1CCc2ccccc2C1,-1,8,26,49*,-6,0%
CCOc1ccc(OCc2ccc(C(=O)N3CCCC3)o2)cc1,-1,-2,15,8,-11,6%
Cc1ccccc1OCCC(=O)OCC(=O)NCCNC(=O)COC(=O)CCOc1ccccc1C,0,-5,-2,14,-43*,0%
SMILES,TRHR agonist,D1 PAM,TRHR enhancer,D1 agonist,D1 antag,Glioma ERSR ind
Cc1ccc(CNc2nc(-c3ccco3)nn2S(=O)(=O)c2ccc3ccccc3c2)cc1,-1,0,2,-2,-12,-1%
COc1ccc2c(CC(=O)Nc3ccc(C)cc3)coc2c1,0,-2,6,3,-8,1%
CCN(CC)c1ccc(NS(=O)(=O)c2cc3[nH]c(=O)c(=O)[nH]c3cc2C)c(C)c1,0,-2,4,1,-38*,-4%
COc1ccc(/C=N/Nc2nc(N3CCCC3)nc(N3CCCC3)n2)c(OC)c1OC,1,-7,1,-1,-42*,-1%
COc1ccc(OC)c(CN2CCOc3ccc(C(O)c4cccnc4)cc3C2)c1 (configuration not stated),nt,nt,nt,nt,nt,-3%
O=[N+]([O-])c1ccc(-n2nnnc2-c2ccccc2)c([N+](=O)[O-])c1,0,4,-5,3,-4,-15%
Cc1ccc2nc(SCC(=O)NC3CC3)[nH]c2c1,1,2,4,0,7,5%
CCOc1ccc(NC(=O)/C=C\C(=O)N(c2ccc(C(C)C)cc2)C(C(=O)NCc2ccco2)c2ccc(F)cc2)cc1 (configuration not stated),0,-3,2,-2,16,-3%
COc1cc(C(=O)Nc2cnc(NC(=O)C(C)C)cc2C)cc(OC)c1OC,0,-9,0,1,-47*,-5%
O=C(CCCSc1ccccc1)Nc1cccc(CO)c1,-2,nt,15,7,-34*,0%
CCN(C(=O)c1cnc(N2CCOCC2)c2ccccc12)c1cc(C)ccc1C,0,-2,11,2,-43*,-2%
Cc1cccc2cc(CNCCCN3CCCC3=O)c(N3CCN4CCCC4C3)nc12 (configuration not stated),nt,nt,nt,nt,nt,-2%
CCOC(=O)C1CCN(Cc2cc(Cl)c3ccccc3c2O)CC1,1,-9,-2,3,8,28µM*
O=C1CCC2CCCCC2(O)O1 (configuration not stated),0,4,33*,2,-4,-4%
COc1ccc(Cl)cc1C(=O)NCC(c1ccc(N(C)C)cc1)N1CCCC1 (configuration not stated),-1,2,20,34*,-6,-4%
N#Cc1nc(Cc2cccc3ccccc23)oc1NCCCn1ccnc1,0,-6,4,9,7,-3%
CCOC(=O)CC(NC(=O)Cn1nnc(-c2ccc(C(F)(F)F)cc2)n1)c1ccc(OC)cc1 (configuration not stated),-1,2,-11,17,-16,-2%
Cc1ccccc1OCCC(=O)OCC(=O)NC1CC1,0,-4,5,2,-1,-2%
